Results filed as inconclusive are left out. Where a call stands in place of a potency, no number is given. Activity calls are given as the source filed them. Calls come from the whole dose curve; as a rule, active = well fitted curve in the direction sought with a large enough effect; inconclusive = small, poorly fitted or top-dose-only effect, or another doubt; inactive = no such curve, though single readings can be large; an effect the other way counts as inactive or inconclusive.
Tests used:
[1] = molecular target: Protein phosphatase 1D (Homo sapiens) (UniProt O15297); assay: RapidFire Mass Spectrometry qHTS Assay for Modulators of WT P53-Induced Phosphatase 1 (WIP1) (AID 1347424);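 note: amount of dephosphorylated VEPPL-S-QETFS peptide product formed by WIP1; series mostly up to about 63 µM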
Summary of the method: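 Mass-spectrometric measurement of dephosphorylated peptide after a 5 min room-temperature reaction of 10 nM WIP1 with 2 uM phosphopeptide, following 1 h compound preincubation in 30 mM MgCl2 buffer.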

[2] = molecular target: Protein phosphatase 1D (Homo sapiens) (UniProt O15297); assay: Rhodamine-PBP qHTS Assay for Modulators of WT P53-Induced Phosphatase 1 (WIP1) (AID 1347425)
Summary of the method: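 Read-out: Rhodamine-PBP fluorescence (ex 525/em 598 nm) for released Pi, read each minute for 11 min after adding 10 uM VEPPL-pS-QETFS; signal taken as f1 minus pre-substrate f0. Enzyme 5 nM WIP1 with 1 hr room-temperature compound preincubation.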

Chain of Protein phosphatase 1D (Homo sapiens) (O15297 whole entry, looked up): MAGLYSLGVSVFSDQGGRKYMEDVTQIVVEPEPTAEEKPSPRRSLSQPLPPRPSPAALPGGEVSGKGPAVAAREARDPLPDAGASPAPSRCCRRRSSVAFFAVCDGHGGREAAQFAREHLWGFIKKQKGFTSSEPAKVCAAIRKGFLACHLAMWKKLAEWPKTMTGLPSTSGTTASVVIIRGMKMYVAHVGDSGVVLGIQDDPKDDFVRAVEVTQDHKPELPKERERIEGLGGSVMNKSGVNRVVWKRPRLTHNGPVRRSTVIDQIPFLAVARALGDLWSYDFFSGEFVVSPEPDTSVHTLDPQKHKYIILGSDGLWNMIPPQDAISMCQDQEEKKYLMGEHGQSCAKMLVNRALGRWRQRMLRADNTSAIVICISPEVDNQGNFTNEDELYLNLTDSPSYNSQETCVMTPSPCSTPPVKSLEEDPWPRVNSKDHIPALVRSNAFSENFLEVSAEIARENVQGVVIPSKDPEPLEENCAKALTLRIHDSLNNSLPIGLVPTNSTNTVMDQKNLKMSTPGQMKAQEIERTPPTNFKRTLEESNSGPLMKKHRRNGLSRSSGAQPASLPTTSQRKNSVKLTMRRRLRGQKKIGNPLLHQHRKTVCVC

| SMILES | Potency [1] | outcome [2] |
| --- | --- | --- |
| O=C(O)CCCCC(=O)O | inactive | inactive |
| CCCCCCCCCCCCCCNCCO | inactive | inactive |
| CC(O)C(=O)O (configuration not stated) | inactive | inactive |
| CCCCC(=O)O[C@]1(C(=O)CO)CC[C@H]2[C@@H]3CCC4=CC(=O)CC[C@]4(C)[C@H]3[C@@H](O)C[C@@]21C | inactive | inactive |
| CCCCCCCCCCOCC(O)CN (configuration not stated) | inactive | inactive |
| COc1ccc(/C=C/C(=O)c2ccc(OC)cc2OC)cc1 | inactive | inactive |
| C=C(CC)C(=O)c1ccc(OCC(=O)O)c(Cl)c1Cl | inactive | inactive |
| C[C@]12CC[C@H]3[C@@H](CCC4=CC(=O)CC[C@@]43C)[C@@H]1CC[C@@H]2C(=O)CO | inactive | inactive |
| CC(C)(C)CC(C)(C)c1ccc(OCCOCC[N+](C)(C)Cc2ccccc2)cc1 | inactive | inactive |
| C[C@H]1[C@H](NC(=O)/C(=N/OC(C)(C)C(=O)O)c2csc(N)n2)C(=O)N1S(=O)(=O)O (stereo in doubt) | inactive | inactive |
| C[C@]12CCC(=O)C=C1CC[C@H]1[C@@H]3CC[C@](O)(C(=O)CO)[C@@]3(C)C[C@H](O)[C@@]12F | inactive | inactive |
| CC(C)NC[C@@H](O)COc1cccc2ccccc12 | inactive | inactive |
| COc1ccc(CCN2CCC(Nc3nc4ccccc4n3Cc3ccc(F)cc3)CC2)cc1 | inactive | inactive |
| C#C[C@]1(O)CC[C@H]2[C@@H]3CCC4=CC(=O)CC[C@@H]4[C@H]3CC[C@@]21C | inactive | inactive |
| CCCOC(C(=O)OC1CCN(C)CC1)(c1ccccc1)c1ccccc1 | inactive | inactive |
| CC1=C(C(=O)OC(C)C)C(c2cccc([N+](=O)[O-])c2)C(C(=O)OC2CN(C(c3ccccc3)c3ccccc3)C2)=C(N)N1 (configuration not stated) | inactive | inactive |
